From PubChem BioAssay (Tox21)
Results filed as inconclusive are left out. The source made the active and inactive calls. The call rests on the fitted dose curve; in most records, active means well fitted activation curve with a large enough effect in the signal ratio in the repeat runs (not every such curve was filed as active); inconclusive means weak or mixed curves, or effect the other way; inactive means flat fitted curve, though single readings scatter; the % refers to the signal ratio.

Each compound was assayed against Bile acid receptor (Homo sapiens) (UniProt Q96RI1) (assay: qHTS assay to identify small molecule agonists of the farnesoid-X-receptor (FXR) signaling pathway (AID 743220)). Conditions: HEK293T FXR-UAS-bla, beta-lactamase FRET ratio, 16 h; series mostly up to 62.6 µM.
Bile acid receptor (Homo sapiens), sequence (Q96RI1 whole entry, looked up): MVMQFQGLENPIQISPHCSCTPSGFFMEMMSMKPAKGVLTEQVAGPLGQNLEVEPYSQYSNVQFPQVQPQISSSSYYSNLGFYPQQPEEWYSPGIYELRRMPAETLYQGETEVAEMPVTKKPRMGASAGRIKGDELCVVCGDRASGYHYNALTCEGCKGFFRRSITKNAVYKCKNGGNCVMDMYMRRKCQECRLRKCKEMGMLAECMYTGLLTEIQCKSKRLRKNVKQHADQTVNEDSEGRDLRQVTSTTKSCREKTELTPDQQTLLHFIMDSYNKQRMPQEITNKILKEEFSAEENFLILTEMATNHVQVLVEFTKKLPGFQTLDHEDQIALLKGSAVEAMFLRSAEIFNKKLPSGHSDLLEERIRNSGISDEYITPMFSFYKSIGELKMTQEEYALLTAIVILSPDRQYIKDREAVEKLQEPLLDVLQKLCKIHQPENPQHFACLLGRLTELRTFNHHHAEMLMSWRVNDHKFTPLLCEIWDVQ
Excerpt: National Center for Advancing Translational Sciences [NCATS]
NIH Chemical Genomics Center [NCGC]
U.S. Environmental Protection Agency [EPA]
National Institutes of Environmental Health Sciences [NIEHS]
National Toxicology Program [NTP]
U.S. Food and Drug Administration [FDA]
The farnesoid-X-receptor (FXR), a nuclear hormone receptor, is highly expressed in liver, intestine, kidney and adrenal cortex. Natural ligands of FXR are the bile acids (Cholic acid, Chenodeoxy cholic acid etc). FXR is an important regulator of diverse metabolic pathways, including the bile acid homeostasis, lipid and glucose metabolisms. FXR regulates the expression of target genes by binding either as a monomer or as a heterodimer with the retinoid X receptor (RXR). Numerous studies have reported that FXR exerts protective function during cholestasis, diabetes, liver regeneration, and cancer. To identify compounds that activate FXR signaling, GeneBLAzer FXR-UAS-bla HEK 293T cell line (Invitrogen, Carlsbad, CA) containing a beta-lactamase reporter gene under the control of a UAS response element was used to screen the Tox21 10K compound library.
Tox21 Assay Protocol Summary:
FXR-bla cells were dispensed at 5000 cells/5uL/well in 1536-well black wall/clear bottom plates using a Multidrop Combi (Thermo Fisher Scientific, Waltham, MA) dispenser. After the assay plates were incubated at 37C and 5% CO2 for 5 h, 23 nL of compounds dissolved in DMSO, positive controls or DMSO only was transferred to the assay plate by a Pintool station (Kalypsys, San Diego, CA). The assay plates were incubated at 37C for 16 h. After 1 uL of LiveBLAzerTM B/G FRET substrate was added using a Bioraptr Flying Reagent Dispenser (FRD) workstation (Beckman Coulter, Indianapolis, IN), the plates were incubated at room temperature for 2 h, and fluorescence intensity was measured by an Envision plate reader (PerkinElmer, Shelton, CT).

Row | Structure (SMILES) | outcome
1 | CC(C)(C)C(=O)Cl | inactive
2 | CC(C)(C)NC[C@H](O)c1ccc(O)cc1Cl | inactive
3 | ClC(Cl)(Cl)Cl | inactive
4 | C=CCN1CC[C@]23CCCC[C@H]2[C@H]1Cc1ccc(O)cc13 | inactive
5 | C(COCC1CO1)OCC1CO1 (stereo not given) | inactive
6 | CCN[C@@H](C)Cc1cccc(C(F)(F)F)c1 | inactive
7 | O=C(O)C(Cl)Br (stereo not given) | inactive
8 | CCC(C(N)=O)N1CCCC1=O (stereo not given) | inactive
9 | Cn1c(CCCC(=O)O)nc2cc(N(CCCl)CCCl)ccc21 | inactive
10 | CCCOC(=O)Cc1ccc(OCC(=O)N(CC)CC)c(OC)c1 | inactive
11 | CCCC[N+](=O)[O-] | inactive
12 | C[C@H](CN1CCOCC1)C(C(=O)N1CCCC1)(c1ccccc1)c1ccccc1 | inactive
13 | ClCOCCl | inactive
14 | CCOC(=O)C(SP(=S)(OC)OC)c1ccccc1 (stereo not given) | inactive
15 | Oc1ccc2c3c1O[C@H]1[C@@H](O)C=C[C@H]4[C@@H](C2)NCC[C@@]341 | inactive
16 | CN(CCO)CCO | inactive
17 | N[C@@H]1C[C@H]1c1ccccc1 | inactive
18 | CCOC(=O)C(Cl)Cc1cc(-n2nc(C)n(C(F)F)c2=O)c(F)cc1Cl (stereo not given) | inactive
19 | CCOC(=O)CCl | inactive
20 | C/C=C/CC#N | inactive

Row | Structure (SMILES) | outcome
21 | COc1ccc(CN2CCNCC2)c(OC)c1OC | inactive
22 | CC(C)[C@]12CC(=O)[C@H](C)[C@H]1C2 | inactive
23 | O=C(Cl)C(Cl)(Cl)Cl | inactive
24 | CCN(CC)C1CCCCC1 | inactive
25 | CCCCS(=O)(=O)Cl | inactive
26 | O=C(Cl)CCl | inactive
27 | CCC(=O)OC1(c2ccccc2)CCN(C)CC1 | inactive
28 | O=C1CCCCC1Cl (stereo not given) | inactive
29 | Cc1ccc(S(=O)(=O)N[C@@H](CCCCN)C(=O)CCl)cc1 | inactive
30 | O=C(O)C(F)(F)C(F)(F)C(F)(F)C(F)(F)C(F)(F)C(F)(F)F | inactive
31 | CC(C)(O)C(Cl)(Cl)Cl | inactive
32 | CN(C)CCN(C)C | inactive
33 | COc1cc(CCN)cc(OC)c1OC | inactive
34 | Cc1ccc2cc(C)ccc2c1 | inactive
35 | O=C(Cl)/C=C/C(=O)Cl | inactive
36 | COP(=O)(O)OC | inactive
37 | CCNc1nc(Cl)nc(NC(C)(C)C)n1 | inactive
38 | CCOC(=O)c1ncn2c1CN(C)C(=O)c1c(I)cccc1-2 | inactive
39 | O=C1CC(=O)NC(=O)N1 | inactive
40 | Cc1ccc(Cl)c(O)c1 | inactive
